The supplement of paper PMC11732987, “Enantioselective OTUD7B fragment discovery through chemoproteomics screening and high-throughput optimisation” (Communications Chemistry, 2025)

Columns and labels:
Experiment in all cases: log2 ratio of Biotin-Ahx-Ub-VS probe labelling (fragment/DMSO); higher = less target engagement (more negative = stronger competition), active = hit call of the paper (q ≤ 0.05, log2 ratio ≤ -1)
Conditions in all cases: compound concentration: 200 uM; treatment time: 3 h
[1] = target: USP34 (UniProt Q70CQ2)
Outline: (§1)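 Average log2 ratios of fragment over vehicle were obtained by unpaired t-test from global-median-normalised Spectronaut label-free quantities. Proteins with ≥2 unique peptides were included. HEK293T lysate (495 µg per sample) was treated in triplicate with fragment at 200 µM or vehicle for 3 h, then with Biotin-Ahx-Ub-VS at 0.5 µM final for 1 h, and labelled DUBs were NeutrAvidin-enriched and run by diaPASEF LC-MS/MS.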

[2] = target: T1, USP36 (UniProt Q9P275)
T1 sequence (whole entry): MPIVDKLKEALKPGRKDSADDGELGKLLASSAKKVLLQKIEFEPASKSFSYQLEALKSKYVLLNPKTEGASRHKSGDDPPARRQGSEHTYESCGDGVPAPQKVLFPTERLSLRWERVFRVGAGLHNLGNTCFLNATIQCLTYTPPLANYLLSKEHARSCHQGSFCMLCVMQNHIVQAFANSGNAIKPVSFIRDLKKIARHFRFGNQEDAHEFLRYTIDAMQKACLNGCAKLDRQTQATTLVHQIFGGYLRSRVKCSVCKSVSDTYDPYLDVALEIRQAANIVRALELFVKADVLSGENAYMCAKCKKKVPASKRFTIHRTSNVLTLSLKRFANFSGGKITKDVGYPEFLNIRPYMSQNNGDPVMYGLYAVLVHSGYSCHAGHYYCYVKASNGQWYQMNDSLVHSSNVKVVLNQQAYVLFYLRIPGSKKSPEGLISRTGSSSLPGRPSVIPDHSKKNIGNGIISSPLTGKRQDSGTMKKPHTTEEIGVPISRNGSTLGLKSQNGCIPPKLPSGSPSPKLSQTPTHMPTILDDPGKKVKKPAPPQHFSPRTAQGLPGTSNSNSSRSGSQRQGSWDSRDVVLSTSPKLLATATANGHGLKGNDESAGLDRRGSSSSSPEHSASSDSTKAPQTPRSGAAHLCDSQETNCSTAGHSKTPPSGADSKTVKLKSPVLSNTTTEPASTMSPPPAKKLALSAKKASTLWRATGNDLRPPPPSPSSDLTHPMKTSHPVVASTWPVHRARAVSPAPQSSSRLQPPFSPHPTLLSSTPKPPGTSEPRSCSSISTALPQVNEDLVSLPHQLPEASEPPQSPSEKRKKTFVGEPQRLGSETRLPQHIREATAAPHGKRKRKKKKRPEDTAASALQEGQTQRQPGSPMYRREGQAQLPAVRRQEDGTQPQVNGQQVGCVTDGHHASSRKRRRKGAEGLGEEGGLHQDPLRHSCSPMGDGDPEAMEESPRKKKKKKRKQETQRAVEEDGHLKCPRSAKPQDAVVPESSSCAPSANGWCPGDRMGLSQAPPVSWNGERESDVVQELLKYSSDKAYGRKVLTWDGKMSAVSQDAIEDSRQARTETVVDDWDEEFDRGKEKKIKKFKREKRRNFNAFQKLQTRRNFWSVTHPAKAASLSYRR
Outline: as §1

[3] = target: T2, USP38 (UniProt Q8NB14)
T2 sequence (whole entry): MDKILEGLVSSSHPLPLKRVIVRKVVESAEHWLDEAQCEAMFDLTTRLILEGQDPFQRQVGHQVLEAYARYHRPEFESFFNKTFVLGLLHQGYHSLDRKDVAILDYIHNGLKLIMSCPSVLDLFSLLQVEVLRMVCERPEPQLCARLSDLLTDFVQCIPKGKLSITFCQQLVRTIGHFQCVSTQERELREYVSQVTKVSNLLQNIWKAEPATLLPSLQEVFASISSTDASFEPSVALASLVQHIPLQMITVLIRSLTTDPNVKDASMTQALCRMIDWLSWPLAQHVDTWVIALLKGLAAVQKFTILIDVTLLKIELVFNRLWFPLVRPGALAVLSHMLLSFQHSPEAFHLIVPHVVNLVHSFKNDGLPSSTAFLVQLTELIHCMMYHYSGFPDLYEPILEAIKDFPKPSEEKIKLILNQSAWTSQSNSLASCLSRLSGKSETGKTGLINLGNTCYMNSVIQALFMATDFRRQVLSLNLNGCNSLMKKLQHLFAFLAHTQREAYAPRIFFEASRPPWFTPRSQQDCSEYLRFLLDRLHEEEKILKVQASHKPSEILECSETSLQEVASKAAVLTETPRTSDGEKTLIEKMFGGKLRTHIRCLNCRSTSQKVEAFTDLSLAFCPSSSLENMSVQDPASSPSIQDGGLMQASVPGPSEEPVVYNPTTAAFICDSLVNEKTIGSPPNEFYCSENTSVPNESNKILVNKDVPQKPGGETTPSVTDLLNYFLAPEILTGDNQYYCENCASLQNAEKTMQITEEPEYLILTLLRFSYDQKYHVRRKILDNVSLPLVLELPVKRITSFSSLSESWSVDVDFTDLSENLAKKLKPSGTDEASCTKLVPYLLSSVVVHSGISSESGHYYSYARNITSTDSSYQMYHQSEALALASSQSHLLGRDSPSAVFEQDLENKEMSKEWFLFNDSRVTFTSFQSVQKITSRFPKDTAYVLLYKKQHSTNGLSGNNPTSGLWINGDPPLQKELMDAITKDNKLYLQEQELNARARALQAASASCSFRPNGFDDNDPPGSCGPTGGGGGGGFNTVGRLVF
Outline: as §1

[4] = target: T3, USP39 (UniProt Q53GS9)
T3 sequence (whole entry): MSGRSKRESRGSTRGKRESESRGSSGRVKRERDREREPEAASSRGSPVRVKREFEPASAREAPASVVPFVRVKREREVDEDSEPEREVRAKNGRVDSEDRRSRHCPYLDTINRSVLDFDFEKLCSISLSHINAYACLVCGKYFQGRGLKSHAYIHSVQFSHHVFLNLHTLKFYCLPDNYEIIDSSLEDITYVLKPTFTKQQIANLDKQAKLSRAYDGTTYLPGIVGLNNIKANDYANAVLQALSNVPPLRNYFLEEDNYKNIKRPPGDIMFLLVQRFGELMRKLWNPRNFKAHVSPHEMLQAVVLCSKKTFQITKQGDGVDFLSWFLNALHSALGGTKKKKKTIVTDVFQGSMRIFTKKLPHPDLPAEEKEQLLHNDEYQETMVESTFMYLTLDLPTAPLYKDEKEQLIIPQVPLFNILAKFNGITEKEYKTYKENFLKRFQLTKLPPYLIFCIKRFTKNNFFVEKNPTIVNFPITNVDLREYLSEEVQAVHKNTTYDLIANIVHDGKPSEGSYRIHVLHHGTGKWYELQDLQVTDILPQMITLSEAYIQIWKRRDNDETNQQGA
Outline: as §1

[5] = target: T4, USP4 (UniProt Q13107)
T4 sequence (whole entry): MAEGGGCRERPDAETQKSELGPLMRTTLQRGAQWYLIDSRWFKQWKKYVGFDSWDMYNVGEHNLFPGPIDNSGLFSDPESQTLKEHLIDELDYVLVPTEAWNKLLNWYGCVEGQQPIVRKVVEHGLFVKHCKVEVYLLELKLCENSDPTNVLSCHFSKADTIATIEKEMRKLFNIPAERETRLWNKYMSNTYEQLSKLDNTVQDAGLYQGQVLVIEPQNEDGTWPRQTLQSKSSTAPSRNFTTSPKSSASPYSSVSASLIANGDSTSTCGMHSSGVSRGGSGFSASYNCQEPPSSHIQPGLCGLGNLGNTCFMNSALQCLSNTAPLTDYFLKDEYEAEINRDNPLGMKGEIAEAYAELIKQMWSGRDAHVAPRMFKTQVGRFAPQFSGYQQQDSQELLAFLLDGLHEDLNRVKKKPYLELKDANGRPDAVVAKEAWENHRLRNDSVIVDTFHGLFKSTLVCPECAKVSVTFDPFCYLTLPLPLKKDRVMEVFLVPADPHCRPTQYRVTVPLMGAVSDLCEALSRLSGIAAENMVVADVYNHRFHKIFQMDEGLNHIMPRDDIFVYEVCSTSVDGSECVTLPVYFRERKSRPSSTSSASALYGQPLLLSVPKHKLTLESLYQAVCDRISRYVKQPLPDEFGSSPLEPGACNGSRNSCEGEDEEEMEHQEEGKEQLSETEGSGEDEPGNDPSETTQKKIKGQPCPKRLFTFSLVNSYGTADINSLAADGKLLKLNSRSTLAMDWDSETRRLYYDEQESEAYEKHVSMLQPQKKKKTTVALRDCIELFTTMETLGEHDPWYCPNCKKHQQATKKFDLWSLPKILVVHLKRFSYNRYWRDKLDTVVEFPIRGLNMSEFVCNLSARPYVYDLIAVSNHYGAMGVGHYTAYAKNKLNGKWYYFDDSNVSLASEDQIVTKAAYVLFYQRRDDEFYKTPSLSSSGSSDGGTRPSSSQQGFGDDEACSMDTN
Outline: as §1

Measured: log2 ratio of Biotin-Ahx-Ub-VS probe labelling

USP34, sequence (Q70CQ2 whole entry, the tested form may be a part): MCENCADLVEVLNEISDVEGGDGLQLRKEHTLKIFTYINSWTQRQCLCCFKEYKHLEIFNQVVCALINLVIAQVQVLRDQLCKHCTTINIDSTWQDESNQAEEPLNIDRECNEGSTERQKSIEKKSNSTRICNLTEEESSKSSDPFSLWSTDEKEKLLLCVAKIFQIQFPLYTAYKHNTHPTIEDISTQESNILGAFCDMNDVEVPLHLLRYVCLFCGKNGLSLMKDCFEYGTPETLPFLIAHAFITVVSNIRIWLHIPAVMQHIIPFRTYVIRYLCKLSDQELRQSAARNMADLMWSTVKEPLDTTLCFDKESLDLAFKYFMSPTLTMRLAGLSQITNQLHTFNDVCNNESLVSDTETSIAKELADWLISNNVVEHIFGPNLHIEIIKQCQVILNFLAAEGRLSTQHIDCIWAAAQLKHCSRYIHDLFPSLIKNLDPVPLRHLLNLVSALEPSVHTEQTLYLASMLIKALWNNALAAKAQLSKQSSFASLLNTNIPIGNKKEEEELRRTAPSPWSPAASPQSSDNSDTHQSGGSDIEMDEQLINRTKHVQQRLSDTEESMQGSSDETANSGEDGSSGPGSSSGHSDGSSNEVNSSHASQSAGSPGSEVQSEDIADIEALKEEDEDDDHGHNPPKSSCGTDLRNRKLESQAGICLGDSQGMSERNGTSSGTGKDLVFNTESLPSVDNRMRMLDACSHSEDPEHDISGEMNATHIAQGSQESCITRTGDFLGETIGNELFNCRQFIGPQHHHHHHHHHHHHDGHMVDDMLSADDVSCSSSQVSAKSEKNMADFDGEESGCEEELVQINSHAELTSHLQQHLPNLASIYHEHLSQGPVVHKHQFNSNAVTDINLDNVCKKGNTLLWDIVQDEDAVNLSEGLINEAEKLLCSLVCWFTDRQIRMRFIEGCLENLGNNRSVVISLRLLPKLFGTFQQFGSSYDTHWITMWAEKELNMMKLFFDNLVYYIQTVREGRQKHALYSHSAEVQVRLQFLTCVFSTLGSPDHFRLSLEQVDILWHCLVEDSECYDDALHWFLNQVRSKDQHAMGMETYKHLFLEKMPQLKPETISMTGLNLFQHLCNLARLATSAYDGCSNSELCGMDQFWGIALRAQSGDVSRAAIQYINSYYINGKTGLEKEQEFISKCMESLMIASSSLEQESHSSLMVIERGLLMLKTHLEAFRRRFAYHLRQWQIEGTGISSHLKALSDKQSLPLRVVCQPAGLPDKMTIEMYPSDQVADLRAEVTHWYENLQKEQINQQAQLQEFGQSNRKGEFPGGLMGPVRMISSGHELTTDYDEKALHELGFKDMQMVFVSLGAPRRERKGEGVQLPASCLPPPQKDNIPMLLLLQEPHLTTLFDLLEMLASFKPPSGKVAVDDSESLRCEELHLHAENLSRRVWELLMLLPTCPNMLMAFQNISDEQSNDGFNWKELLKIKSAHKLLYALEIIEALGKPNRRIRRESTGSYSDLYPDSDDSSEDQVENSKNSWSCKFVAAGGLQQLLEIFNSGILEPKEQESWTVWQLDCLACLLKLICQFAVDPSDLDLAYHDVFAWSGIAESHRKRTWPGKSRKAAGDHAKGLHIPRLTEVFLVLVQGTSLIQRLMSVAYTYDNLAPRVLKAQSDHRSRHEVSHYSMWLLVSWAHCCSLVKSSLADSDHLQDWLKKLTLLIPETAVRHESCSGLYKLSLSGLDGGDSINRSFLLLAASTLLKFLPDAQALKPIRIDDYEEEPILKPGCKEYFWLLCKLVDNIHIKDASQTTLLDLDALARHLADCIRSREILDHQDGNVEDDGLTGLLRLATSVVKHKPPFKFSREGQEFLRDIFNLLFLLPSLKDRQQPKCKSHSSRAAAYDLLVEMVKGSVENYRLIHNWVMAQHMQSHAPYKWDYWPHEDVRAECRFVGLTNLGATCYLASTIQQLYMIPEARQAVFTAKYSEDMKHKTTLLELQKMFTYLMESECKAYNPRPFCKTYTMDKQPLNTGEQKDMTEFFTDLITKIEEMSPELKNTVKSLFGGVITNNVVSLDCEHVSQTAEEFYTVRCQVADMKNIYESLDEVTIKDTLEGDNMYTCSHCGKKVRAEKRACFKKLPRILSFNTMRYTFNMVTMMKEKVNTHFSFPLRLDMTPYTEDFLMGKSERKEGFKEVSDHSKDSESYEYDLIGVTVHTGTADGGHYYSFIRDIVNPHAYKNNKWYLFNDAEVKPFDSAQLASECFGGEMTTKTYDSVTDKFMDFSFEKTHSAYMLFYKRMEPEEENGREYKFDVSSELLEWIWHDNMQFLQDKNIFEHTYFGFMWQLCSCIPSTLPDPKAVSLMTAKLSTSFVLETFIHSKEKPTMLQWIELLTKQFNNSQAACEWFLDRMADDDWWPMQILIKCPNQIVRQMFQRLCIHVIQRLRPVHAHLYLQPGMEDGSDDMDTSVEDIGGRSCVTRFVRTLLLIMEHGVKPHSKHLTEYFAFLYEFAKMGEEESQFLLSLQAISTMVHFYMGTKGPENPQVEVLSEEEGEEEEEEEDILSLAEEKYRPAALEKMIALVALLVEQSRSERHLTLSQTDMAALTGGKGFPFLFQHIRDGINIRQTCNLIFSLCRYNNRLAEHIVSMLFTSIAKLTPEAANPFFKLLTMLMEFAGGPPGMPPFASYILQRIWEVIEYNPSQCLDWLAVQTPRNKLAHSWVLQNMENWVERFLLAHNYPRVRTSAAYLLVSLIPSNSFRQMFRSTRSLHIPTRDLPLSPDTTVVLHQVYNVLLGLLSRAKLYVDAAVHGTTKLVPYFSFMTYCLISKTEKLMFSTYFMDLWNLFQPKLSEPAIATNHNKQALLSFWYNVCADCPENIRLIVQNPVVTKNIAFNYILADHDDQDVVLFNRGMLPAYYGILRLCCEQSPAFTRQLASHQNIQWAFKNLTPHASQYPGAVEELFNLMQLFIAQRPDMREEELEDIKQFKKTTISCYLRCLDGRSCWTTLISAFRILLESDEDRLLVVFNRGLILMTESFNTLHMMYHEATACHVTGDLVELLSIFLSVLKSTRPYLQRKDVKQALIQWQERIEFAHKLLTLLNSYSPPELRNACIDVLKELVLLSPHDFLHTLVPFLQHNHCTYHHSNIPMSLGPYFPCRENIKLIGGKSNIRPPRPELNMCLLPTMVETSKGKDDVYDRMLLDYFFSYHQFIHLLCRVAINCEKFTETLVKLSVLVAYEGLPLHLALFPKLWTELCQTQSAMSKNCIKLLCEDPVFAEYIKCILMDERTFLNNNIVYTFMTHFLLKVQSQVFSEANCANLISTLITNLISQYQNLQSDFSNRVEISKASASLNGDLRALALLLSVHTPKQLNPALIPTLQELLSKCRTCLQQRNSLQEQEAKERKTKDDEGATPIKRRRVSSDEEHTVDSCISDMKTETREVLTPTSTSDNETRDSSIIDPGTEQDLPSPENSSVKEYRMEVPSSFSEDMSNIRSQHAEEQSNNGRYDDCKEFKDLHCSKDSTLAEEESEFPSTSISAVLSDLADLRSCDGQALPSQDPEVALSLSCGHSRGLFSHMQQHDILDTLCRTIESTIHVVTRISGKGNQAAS

COCC1C=CCCN1C(=O)CCl (stereo not given)
inactive: [1] -0.0902 | [2] -0.00282 | [3] -0.157 | [4] -0.196 | [5] -0.211
